Data reported in publication PMC4336329 (PLoS ONE, 2015).
About 14,000 (4.5%) of roughly 310,000 compounds showed an effect of 50% or more. Effects have a minus sign here. The sample holds strong results, similar compounds and a random draw of the others, so the mix is not that of the screen.

target: human ether-à-go-go-related gene (hERG) potassium channel (human, UniProt Q12809); experiment: primary screen, population patch clamp on CHO cells stably expressing hERG; higher = less effect of the substance
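Also: peak tail current of the secondary pulse compared with the same well before compound.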

human ether-à-go-go-related gene (hERG) potassium channel, sequence (Q12809 whole entry, looked up): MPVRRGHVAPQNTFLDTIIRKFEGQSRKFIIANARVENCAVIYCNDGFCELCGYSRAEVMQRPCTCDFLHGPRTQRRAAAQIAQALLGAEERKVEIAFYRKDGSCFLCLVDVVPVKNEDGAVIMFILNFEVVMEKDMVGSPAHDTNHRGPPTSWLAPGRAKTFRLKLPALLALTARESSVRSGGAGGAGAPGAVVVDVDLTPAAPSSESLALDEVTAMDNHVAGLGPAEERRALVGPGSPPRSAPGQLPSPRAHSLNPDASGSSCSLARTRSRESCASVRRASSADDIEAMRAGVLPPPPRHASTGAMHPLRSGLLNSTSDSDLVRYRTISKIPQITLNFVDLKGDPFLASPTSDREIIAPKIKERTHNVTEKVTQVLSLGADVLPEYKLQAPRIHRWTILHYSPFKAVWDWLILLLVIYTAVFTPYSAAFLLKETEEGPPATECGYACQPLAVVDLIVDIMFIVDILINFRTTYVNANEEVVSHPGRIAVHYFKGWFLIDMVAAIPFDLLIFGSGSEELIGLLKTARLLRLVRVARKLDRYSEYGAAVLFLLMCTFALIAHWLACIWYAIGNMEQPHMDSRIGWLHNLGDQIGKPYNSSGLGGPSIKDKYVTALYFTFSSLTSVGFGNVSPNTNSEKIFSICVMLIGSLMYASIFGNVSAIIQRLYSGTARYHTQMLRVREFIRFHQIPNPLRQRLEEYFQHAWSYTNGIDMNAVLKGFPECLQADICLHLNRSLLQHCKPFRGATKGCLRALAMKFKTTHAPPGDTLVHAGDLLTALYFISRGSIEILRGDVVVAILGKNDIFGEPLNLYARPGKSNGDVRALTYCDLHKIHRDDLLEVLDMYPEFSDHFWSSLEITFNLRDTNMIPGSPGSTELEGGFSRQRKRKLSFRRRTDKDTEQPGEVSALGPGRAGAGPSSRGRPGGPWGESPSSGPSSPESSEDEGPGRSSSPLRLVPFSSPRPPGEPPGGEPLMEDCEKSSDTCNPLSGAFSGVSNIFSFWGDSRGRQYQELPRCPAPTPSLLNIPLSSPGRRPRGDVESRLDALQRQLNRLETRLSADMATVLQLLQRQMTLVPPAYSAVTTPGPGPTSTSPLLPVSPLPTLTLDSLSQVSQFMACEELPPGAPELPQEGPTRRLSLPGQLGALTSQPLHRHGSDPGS

SMILES	hERG current change (%, negative = inhibition) at 10uM
OCC1(Cc2ccccc2)CCCN(C2CCCC2)C1 (centres unmarked)	-8.01%
O=C(Cn1cc(C(=O)C2CCCCC2)c2ccccc21)NCC1CCCO1 (centres unmarked)	-14.8%
COc1ccc(OCC(O)CNCc2ccco2)cc1 (centres unmarked)	1.32%
COC(=O)C1N2C(=O)[C@@H](NC(=O)COc3ccccc3)[C@H]2SC1(C)C (some centres unmarked)	-4.31%
Cc1cccc(CCNc2nc3ccc(C)cc3n3cnnc23)c1	17.3%
COc1ccc(C(C)(C)C)cc1NC(=O)c1cccc(S(=O)(=O)N2CCN(C(C)=O)CC2)c1	11.5%
O=C(CSC1=Nc2ccccc2C2=NC(CC(=O)NC3CCCCC3)C(=O)N12)NCc1ccco1 (centres unmarked)	-29.9%
CC(=O)c1ccc(S(=O)(=O)NC2CC(=O)N(c3ccc(Cl)cc3)C2)cc1 (centres unmarked)	-34.8%
CC(=O)c1cccc(OCC(=O)N2CCN(CC(=O)Nc3cccc(F)c3)CC2)c1	-42.2%
COc1cccc(-c2nc(CS(=O)(=O)CC(=O)NCCC(C)C)c(C)o2)c1	-10.7%
COc1ccc(NC(=S)NC(=O)/C=C/c2ccco2)cc1	-4.31%
Cc1ccc(-n2c(C)cc(/C=C3/C(=O)NC(=O)N(C)C3=O)c2C)cc1	15.2%
O=C(CN1CCN(Cc2ccc(F)cc2Cl)CC1)NCc1ccccc1	-23.2%
N#Cc1cccc(C(c2nnnn2C2CCCC2)N2CCC(Cc3ccccc3)CC2)c1 (centres unmarked)	8.5%
COC(=O)c1sc(N)c(C(=O)OC)c1CSc1nnnn1C	-12.2%
CCN(CC(=O)Nc1ccc(OC)cc1)C(=O)c1ccc2c(=O)n3c(nc2c1)CCC3	9.77%
CCN1CCN(S(=O)(=O)c2ccc(Cl)c(C(=O)Nc3ccc(C(=O)N(CC)CC)cc3)c2)CC1	0.597%
CCN1CCN(c2ccc(S(=O)(=O)N3CCCCC3)cc2NC(=O)c2cccc(C)c2)CC1	-37.4%
COc1ccccc1-c1cc(C(=O)NCCc2ccccc2)no1	5.18%
O=C(N/N=C/c1cccnc1)c1ccc2c(c1)OCCO2	8.1%
CCc1ccc(C2CC(c3ccc(Cl)cc3)n3nc(N)nc3N2)cc1 (centres unmarked)	-10.3%
COc1ccc(OC)c(S(=O)(=O)N2CCC(C(=O)N3CCCCCC3)CC2)c1	5.45%
Cc1ccc(CN2C(=O)/C(=C\c3ccc(C(=O)NCc4cccnc4)cc3)Oc3ccccc32)cc1	12.9%
CCN(CC)S(=O)(=O)c1ccc2c(c1)nc(CCC(=O)Nc1ccc3c(c1)OCO3)n2CC	-0.447%
O=[N+]([O-])c1ccc(N=Nc2c(Cl)cc(O)cc2Cl)cc1	18.2%
O=C(Cn1ncc2c3ccccc3n(Cc3ccccc3)c2c1=O)NCCCN1CCCC1	-72.5%
CN(C)CCCN(C(=O)CCS(=O)(=O)c1ccccc1)c1nc2cc3c(cc2s1)OCO3.Cl	-60%

SMILES	hERG current change (%, negative = inhibition) at 10uM
N#Cc1ccc(C(c2nnnn2CCc2ccccc2)N2CCCCCC2)cc1 (centres unmarked)	-26.3%
CCCCCN(C(=O)COC(=O)CSc1ccc([N+](=O)[O-])cc1)c1c(N)n(CCCC)c(=O)[nH]c1=O	-40.5%
CC1(C)CC(N2CCN(c3ccccc3)CC2)=CC(=[N+]2CCCC2)C1.[I-]	-15.3%
Cc1cccc(N2CCN(C(=O)COc3cc(=O)n(C)c4ccccc34)CC2)c1C	-61.2%
Cc1ccc(NC(=S)N(CCN(C)C)Cc2cc3cc(C)cc(C)c3[nH]c2=O)cc1	-7.41%
CCOc1cc(CNCc2ccccn2)cc(Cl)c1OCC.Cl	-0.796%
O=C(NCC(=O)N1CCN(C(c2ccccc2)c2ccccc2)CC1)c1ccc(Br)o1	8.38%
CC(=O)Nc1cc(NC(=O)C2C3C=CC(C3)C2C(=O)O)ccc1Cl (centres unmarked)	14.5%
Cc1ccc(C(=O)NCc2ccco2)cc1Br	-11.5%
COc1ccc2[nH]c(=O)c(CN(C(C)=O)c3cccc(C)c3)cc2c1	-8.64%
CC(C)Cn1c(N)c(C(=O)COC(=O)Cc2cccs2)c(=O)n(C)c1=O	-51.7%
CCOC(=O)CCNC(=O)N1CCCC(C(=O)c2cc(C)c(OC)c(C)c2)C1 (centres unmarked)	5.81%
COc1ccc(CCNC(=S)NC2CCN(Cc3ccccc3)CC2)cc1OC	-39.1%
COc1ccc(CNC(=S)Nc2ccccc2)cc1	7.34%
CCCC(C)c1nc(C(N)=O)c2[nH]c(=O)n(-c3ccc(OC)c(OC)c3)c2n1 (centres unmarked)	12.6%
COC(=O)c1sccc1NC(=S)N1C(C)CCCC1C (centres unmarked)	-7.4%
COc1ccc(N2CCN(CCCNC(=O)C(=O)c3c(C)n(C)c4ccccc34)CC2)cc1	-64.1%
CCOc1ccccc1CN1CCN(Cc2cc(=O)c3ccccc3[nH]2)CC1CCO (centres unmarked)	-66.6%
CC1CC(C)CN(CCCNC(=O)c2csc3c2CCCC3)C1 (centres unmarked)	-65%
O=C(NC(=O)c1cccc(Cl)c1)OC[C@@H]1CCCN2CCCCC12 (some centres unmarked)	-60.9%
CCN(CC(=O)NCc1cccs1)C(=O)COc1ccc(C(C)=O)cc1	-45.1%
Cc1cc2nc(C)n(CCCN)c2cc1C.Cl	-0.0557%
C/C(=N\Nc1cc(N2CCOCC2)nc(C)n1)c1cccc([N+](=O)[O-])c1	-60.4%
COc1cc2c(cc1OC)C1(CCCC1)CNC2c1cccc([N+](=O)[O-])c1 (centres unmarked)	-43.3%
O=C(Nc1ccc(Cl)cc1Cl)c1csc(-c2cccnc2)n1	-1.42%
O=S(=O)(c1cccs1)N1CCN(CC(O)COc2cccc(Br)c2)CC1 (centres unmarked)	-61.1%
